Assay results: PubChem BioAssay (NCI)
The panel holds about 79,000 compounds, 15% with a hit somewhere; the sample as a whole holds those more often. A number with no mark means an inactive call. Active and inactive are the calls of the source. Rule as the data show it: active = growth inhibition above about 70%; inactive = the rest.

Assays:
[1] = NCI Yeast Anticancer Drug Screen. Data for the rad50 strain (AID 155);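 also: 0% = growth of vehicle-only cultures of the same strain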; conditions: S. cerevisiae rad50 strain growth inhibition, active compounds read high
Method in brief: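 A DNA repair-deficient yeast mutant serves as the test organism; compound-induced growth inhibition is calculated against vehicle-treated cells.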

[2] = NCI Yeast Anticancer Drug Screen. Data for the mec2-1 strain (AID 157); conditions: S. cerevisiae mec2-1 strain, active compounds read high
Method in brief: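 Test agents were screened against the mec2-1 yeast strain, with defined DNA repair or cell cycle alteration. Growth was scored as inhibition against vehicle-only controls.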

[3] = NCI Yeast Anticancer Drug Screen. Data for the sgs1 mgt1 strain (AID 161);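 also: 0% = growth of cultures given vehicle only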; conditions: S. cerevisiae sgs1 mgt1 strain, active compounds read high
Method in brief: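 Inhibition of yeast growth, normalised to vehicle-treated controls, is reported for a strain bearing genetic alterations in DNA damage repair.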

[4] = NCI Yeast Anticancer Drug Screen. Data for the cln2 rad14 strain (AID 165);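 also: 0% = growth equal to vehicle treated cultures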; conditions: S. cerevisiae cln2 rad14 strain, active compounds read high
Method in brief: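 Growth of compound-exposed yeast (cln2 rad14 genotype) measured and expressed as inhibition relative to vehicle.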

[5] = NCI Yeast Anticancer Drug Screen. Data for the bub3 strain (AID 167); conditions: S. cerevisiae bub3 mutant strain, active compounds read high
Method in brief: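 Inhibition values come from growth of compound-treated mutant yeast normalised to vehicle-treated controls.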

[6] = NCI Yeast Anticancer Drug Screen. Data for the mlh1 rad18 strain (AID 175); conditions: S. cerevisiae mlh1 rad18 strain growth inhibition, active compounds read high
Method in brief: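 In this whole-cell yeast screen, a strain with altered DNA damage repair is challenged with compound, and its growth is measured against matched vehicle-treated controls.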

[7] = at 5.0 µM (retest, dose inferred, filed as 0.5)
[8] = at 50.0 µM (retest, dose inferred, filed as 5.0)

SMILES	growth inhibition [1, 7] [%]	growth inhibition [1, 8]	growth inhibition ([1]; at 50.0 µM)	growth inhibition [2, 7] [%]	growth inhibition [2, 8]	growth inhibition ([2]; at 50.0 µM)	growth inhibition [3, 7]	growth inhibition [3, 8]	growth inhibition ([3]; at 50.0 µM)	growth inhibition [4, 7] [%]	growth inhibition [4, 8]	growth inhibition ([4]; at 50.0 µM)	growth inhibition [5, 7]	growth inhibition [5, 8]	growth inhibition ([5]; at 50.0 µM)	growth inhibition [6, 7] [%]	growth inhibition [6, 8]	growth inhibition ([6]; at 50.0 µM)
CCCC/C=C1\CCC(CN2CCCCC2)C1=O (stereo not given)	44	70% (active)	89.2% (active)	40	60%	69.8%	75% (active)	96% (active)	85.3% (active)	59	75% (active)	77.2% (active)	84% (active)	98% (active)	67.2%	56	83% (active)	88% (active)
COC(=O)c1ccc2c(c1)C(O)NC(=O)O2 (stereo not given)	16	97% (active)	98.5% (active)	15	97% (active)	98% (active)	15%	98% (active)	98.9% (active)	18	98% (active)	98.5% (active)	3%	95% (active)	98.6% (active)	21	97% (active)	98.5% (active)
Cc1cc(S(=O)(=O)Nc2nc(N)nc(N(C)C)n2)c(SC(C(=O)O)c2ccccc2)cc1Cl (stereo not given)	-11	-4%	-8.65%	-3	-15%	14.1%	-11%	-8%	-0.25%	-15	4%	93.2% (active)	14%	-17%	16.1%	-9	-3%	5.3%
COc1ccc(C2=CCC3C4CC=C5CC(O)CCC5(C)C4CCC23C)s1 (stereo not given)	0	13%	59.7%	-17	63%	64.1%	-23%	82% (active)	59.6%	-3	18%	53.5%	-1%	30%	66%	19	75% (active)	94.7% (active)
CS(=O)(=O)OCCN(CCOS(C)(=O)=O)c1ccc(N=Nc2ccccc2)cc1	32	82% (active)	57.7%	15	73% (active)	45%	52%	88% (active)	46%	45	96% (active)	49.8%	56%	84% (active)	39.5%	22	69%	76.8% (active)
C=CC(=O)NC(C)C	1	6%	74.7% (active)	0	2%	-3.7%	1%	4%	19.4%	-1	1%	16.7%	-2%	-4%	5.8%	0	9%	40.3%
CC1=C(C(=O)Nc2ccccc2Cl)C(c2cccc([N+](=O)[O-])c2)C(C(=O)Nc2ccccc2Cl)=C(C)N1	-12	53%	11.8%	27	67%	30.2%	-10%	51%	20.4%	11	61%	1.9%	21%	80% (active)	27.9%	13	63%	13.3%
COC(=O)CCCCCCCCCCC(=O)O	-3	-4%	2.45%	-1	-2%	-11.6%	-2%	4%	-9.55%	-9	-4%	-4.75%	-4%	-9%	38.6%	-2	2%	-6.6%
N#CC1(C#N)C2C=CC(c3coc4cccc2c34)C1(C#N)C#N (stereo not given)	29	37%	35.6%	17	27%	35.9%	32%	37%	75% (active)	19	27%	19.2%	22%	47%	58.2%	26	47%	57.9%
Cc1cccc2c(CBr)cc(=O)[nH]c12	7	91% (active)	86.8% (active)	15	98% (active)	90.1% (active)	13%	92% (active)	84.3% (active)	4	61%	91.5% (active)	12%	96% (active)	94.2% (active)	35	97% (active)	95.7% (active)
